These results are taken from the supplement of paper PMC10849652.

Targets with a hit are over-represented here; the source holds about 7,900 in all. About 0.6% of all pairs of compound and target were hits.

Chain of UniProt Q562R1 (Q562R1 whole entry, looked up): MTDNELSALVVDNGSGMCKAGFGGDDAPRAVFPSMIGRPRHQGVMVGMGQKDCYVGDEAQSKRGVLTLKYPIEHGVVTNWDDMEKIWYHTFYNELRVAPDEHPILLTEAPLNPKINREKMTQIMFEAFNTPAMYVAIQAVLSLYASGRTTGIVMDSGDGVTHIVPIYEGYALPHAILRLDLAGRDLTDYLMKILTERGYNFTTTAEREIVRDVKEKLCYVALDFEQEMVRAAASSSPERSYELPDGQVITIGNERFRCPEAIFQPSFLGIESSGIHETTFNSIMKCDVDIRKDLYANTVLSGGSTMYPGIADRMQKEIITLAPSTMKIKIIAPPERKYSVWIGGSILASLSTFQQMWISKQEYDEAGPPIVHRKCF
Chain of UniProt Q9H6S1 (Q9H6S1 whole entry, looked up): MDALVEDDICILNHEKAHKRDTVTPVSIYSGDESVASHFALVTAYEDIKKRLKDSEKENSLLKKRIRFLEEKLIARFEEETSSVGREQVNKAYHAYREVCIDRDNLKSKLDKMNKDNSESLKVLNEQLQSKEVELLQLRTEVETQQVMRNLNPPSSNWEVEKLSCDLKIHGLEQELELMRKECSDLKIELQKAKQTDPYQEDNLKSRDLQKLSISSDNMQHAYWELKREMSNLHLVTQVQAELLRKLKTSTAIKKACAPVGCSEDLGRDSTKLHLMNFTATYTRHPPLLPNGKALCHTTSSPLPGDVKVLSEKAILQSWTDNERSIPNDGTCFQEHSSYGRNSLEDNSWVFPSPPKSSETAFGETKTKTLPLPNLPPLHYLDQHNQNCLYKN
Chain of UniProt P33121 (P33121 whole entry, looked up): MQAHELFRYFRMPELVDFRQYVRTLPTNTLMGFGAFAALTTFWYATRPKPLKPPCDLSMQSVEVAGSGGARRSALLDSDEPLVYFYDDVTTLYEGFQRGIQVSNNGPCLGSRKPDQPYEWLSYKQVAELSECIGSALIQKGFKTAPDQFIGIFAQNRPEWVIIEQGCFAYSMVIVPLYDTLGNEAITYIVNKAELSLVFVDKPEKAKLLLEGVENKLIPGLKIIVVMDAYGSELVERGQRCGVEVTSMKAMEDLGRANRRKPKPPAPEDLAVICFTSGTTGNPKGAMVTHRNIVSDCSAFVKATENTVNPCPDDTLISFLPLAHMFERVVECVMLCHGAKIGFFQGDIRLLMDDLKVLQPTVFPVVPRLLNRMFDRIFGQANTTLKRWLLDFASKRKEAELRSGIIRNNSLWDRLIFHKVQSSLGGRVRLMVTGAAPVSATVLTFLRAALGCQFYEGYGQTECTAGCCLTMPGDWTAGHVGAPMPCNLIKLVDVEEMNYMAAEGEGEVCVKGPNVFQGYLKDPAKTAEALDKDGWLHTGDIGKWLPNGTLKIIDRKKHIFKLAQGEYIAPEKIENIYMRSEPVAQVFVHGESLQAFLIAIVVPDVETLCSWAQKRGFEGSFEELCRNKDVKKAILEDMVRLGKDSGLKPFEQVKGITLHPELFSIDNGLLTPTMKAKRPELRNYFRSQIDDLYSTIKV
Chain of UniProt O15440 (O15440 whole entry, looked up): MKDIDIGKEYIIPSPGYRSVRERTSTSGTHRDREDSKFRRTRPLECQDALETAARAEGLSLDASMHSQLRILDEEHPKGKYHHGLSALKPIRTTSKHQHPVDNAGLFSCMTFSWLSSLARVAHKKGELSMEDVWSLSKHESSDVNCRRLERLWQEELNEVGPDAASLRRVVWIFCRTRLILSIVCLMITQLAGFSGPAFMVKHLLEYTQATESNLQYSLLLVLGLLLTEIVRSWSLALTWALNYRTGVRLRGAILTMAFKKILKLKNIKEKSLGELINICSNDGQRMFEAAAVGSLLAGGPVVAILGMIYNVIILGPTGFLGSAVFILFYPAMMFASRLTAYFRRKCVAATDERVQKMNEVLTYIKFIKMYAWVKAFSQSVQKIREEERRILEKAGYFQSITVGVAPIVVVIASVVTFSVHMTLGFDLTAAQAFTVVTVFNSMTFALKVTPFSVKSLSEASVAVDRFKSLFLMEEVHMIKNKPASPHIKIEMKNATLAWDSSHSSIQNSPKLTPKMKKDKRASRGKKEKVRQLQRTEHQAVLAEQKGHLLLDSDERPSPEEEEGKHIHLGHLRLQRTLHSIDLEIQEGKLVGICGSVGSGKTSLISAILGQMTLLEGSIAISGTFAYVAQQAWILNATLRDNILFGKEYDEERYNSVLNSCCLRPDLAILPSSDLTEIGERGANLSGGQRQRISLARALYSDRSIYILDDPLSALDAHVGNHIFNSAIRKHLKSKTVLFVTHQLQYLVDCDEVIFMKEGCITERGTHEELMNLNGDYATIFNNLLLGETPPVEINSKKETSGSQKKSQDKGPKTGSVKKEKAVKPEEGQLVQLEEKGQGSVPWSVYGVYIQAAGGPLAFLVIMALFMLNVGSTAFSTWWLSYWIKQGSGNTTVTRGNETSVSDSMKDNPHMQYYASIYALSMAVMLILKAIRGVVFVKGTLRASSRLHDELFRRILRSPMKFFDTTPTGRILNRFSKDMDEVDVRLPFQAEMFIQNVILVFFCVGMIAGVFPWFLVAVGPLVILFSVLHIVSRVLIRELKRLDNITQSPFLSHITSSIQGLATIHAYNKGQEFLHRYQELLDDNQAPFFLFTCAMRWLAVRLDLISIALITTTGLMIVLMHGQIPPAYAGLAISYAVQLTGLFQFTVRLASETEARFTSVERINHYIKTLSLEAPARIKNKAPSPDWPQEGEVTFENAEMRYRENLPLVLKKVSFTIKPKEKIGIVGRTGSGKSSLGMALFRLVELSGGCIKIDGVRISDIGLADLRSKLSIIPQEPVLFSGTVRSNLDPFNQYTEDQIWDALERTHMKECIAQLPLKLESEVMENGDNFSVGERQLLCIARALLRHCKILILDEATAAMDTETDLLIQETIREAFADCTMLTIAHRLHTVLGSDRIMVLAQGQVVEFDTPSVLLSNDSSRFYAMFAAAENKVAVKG
Chain of UniProt P05091 (P05091 whole entry, looked up): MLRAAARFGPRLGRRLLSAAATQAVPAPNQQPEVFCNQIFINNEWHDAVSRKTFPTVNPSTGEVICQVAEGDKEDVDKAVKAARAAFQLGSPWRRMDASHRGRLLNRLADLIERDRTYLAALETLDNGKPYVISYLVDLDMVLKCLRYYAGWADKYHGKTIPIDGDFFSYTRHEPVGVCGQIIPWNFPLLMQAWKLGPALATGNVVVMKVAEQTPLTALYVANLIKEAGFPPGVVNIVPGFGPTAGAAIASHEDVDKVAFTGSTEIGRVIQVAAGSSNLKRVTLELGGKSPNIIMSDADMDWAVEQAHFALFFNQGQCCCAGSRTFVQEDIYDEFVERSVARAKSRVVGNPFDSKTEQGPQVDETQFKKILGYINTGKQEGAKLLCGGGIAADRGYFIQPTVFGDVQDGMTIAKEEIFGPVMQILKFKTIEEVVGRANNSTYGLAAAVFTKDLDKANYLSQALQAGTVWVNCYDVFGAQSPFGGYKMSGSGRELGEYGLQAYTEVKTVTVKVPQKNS
Chain of UniProt O94973 (O94973 whole entry, looked up): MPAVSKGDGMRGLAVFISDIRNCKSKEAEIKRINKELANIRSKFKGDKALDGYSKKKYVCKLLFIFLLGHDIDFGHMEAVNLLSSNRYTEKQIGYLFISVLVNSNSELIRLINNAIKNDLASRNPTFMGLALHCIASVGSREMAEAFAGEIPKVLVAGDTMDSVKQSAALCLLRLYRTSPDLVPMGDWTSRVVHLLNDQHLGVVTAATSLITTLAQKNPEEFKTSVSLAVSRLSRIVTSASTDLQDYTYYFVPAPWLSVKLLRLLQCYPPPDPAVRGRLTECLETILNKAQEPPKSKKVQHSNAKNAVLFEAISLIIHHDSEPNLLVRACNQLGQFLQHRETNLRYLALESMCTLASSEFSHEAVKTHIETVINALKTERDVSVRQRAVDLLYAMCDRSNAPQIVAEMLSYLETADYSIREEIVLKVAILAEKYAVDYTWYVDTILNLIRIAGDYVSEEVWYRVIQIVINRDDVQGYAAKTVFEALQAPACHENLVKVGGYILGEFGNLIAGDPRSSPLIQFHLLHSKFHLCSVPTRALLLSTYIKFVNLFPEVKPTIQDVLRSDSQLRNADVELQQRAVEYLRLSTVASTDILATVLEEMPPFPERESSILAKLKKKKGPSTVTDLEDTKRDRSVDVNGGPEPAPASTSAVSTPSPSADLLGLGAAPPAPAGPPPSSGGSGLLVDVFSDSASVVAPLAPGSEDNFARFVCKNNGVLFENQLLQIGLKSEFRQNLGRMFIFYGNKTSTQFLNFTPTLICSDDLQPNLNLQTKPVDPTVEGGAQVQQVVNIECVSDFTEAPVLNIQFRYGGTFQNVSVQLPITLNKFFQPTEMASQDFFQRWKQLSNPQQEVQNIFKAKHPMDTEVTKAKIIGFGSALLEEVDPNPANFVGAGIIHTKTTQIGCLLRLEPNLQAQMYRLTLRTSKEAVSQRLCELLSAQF
Chain of UniProt Q9UQB8 (Q9UQB8 whole entry, looked up): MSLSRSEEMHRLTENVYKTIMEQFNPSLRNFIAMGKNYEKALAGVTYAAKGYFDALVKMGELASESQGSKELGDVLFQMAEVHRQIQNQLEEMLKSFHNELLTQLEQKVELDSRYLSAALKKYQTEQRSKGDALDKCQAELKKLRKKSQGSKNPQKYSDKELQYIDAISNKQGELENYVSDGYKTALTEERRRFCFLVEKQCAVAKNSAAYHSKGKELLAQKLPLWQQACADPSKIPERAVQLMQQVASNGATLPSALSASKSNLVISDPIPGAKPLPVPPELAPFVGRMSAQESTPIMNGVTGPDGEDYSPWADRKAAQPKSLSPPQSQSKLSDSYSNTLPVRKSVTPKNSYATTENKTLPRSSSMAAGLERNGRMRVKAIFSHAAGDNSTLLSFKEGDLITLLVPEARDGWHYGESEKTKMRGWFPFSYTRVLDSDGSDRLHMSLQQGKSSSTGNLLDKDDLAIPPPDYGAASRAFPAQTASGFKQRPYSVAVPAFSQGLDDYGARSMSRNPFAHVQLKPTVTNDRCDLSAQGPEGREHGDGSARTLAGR
Chain of UniProt Q16864 (Q16864 whole entry, looked up): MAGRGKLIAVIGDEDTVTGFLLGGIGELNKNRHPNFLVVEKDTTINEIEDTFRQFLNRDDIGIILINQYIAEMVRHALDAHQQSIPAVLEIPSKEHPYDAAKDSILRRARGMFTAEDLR

Compound in the experiment: c1cn2cc(-c3ccc4cn[nH]c4c3)nc(Nc3ccc(N4CCOCC4)cc3)c2n1 [entospletinib]
Description: log2 fold change, soluble protein after heating vs DMSO (PISA); higher = thermal stabilisation; K562 cells, 10 uM, 30 min; active = over 0.2 and 3.5 SD of the protein, either way, in both replicates (recomputed). Put shortly:
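Values are thermal stability changes relative to control samples and are taken from duplicates. They are stated as log2 fold changes. Before quantification by TMTpro 16plex LC-MS/MS with equalised channel sums, K562 cells at 2×10^6 cells/mL were treated with 10 μM compound for 30 min, heated in aliquots for 3 min across 48°C-58°C, pooled, extracted in PBS with 0.5% NP-40 at 4°C, and centrifuged at 21,000xg for 90 min to give the soluble supernatant.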
In the case of ACSL1 (UniProt P33121), the log2 fold change was -0.006 (inactive).
AP2A2 isoform 2 (UniProt O94973): the log2 fold change is 0.059 (inactive).
Next, ACP1 isoform 2 (UniProt P24666): 0.052 (inactive); BCCIP isoform 2 (UniProt Q9P287): 0.008 (inactive); ACSL4 (UniProt O60488): 0.009 (inactive).
Next, ATP5ME (UniProt P56385): 0.027 (inactive).
As to ABITRAM (UniProt Q9NX38), the log2 fold change was -0.052 (inactive).
In the case of ATP6V1F isoform 2 (UniProt Q16864), the log2 fold change was 0.027 (inactive).
BRK1 isoform 2 (UniProt Q8WUW1): the log2 fold change was 0.047 (inactive).
On to APH1A (UniProt Q96BI3), for which the log2 fold change is -0.084 (inactive).
For the target BUB1B isoform 3 (UniProt O60566), the log2 fold change was -0.016 (inactive).
Next, ADD1 isoform 3 (UniProt P35611): 0.007 (inactive); ACSM3 (UniProt Q53FZ2): -0.004 (inactive).
Next, ANK2 (UniProt Q01484): 0.016 (inactive); BRD4 (UniProt O60885): 0.065 (inactive).
The result for ABCC5 (UniProt O15440) reads 0.028 (inactive); that for AAR2 (UniProt Q9Y312), -0.017 (inactive).
Regarding BRD3 (UniProt Q15059), the log2 fold change was 0.033 (inactive).
As to BRIX1 (UniProt Q8TDN6), the log2 fold change was 0.029 (inactive).
In the case of AGPAT3 isoform 3 (UniProt Q9NRZ7), the log2 fold change was -0.017 (inactive).
Next, BAIAP2 (UniProt Q9UQB8): -0.012 (inactive).
On to ACTBL2 (UniProt Q562R1), for which the log2 fold change is 0.103 (inactive).
The result for ATP2A3 isoform 2 (UniProt Q93084) reads -0.036 (inactive).
Next, ACSL3 (UniProt O95573): -0.06 (inactive); AMFR (UniProt Q9UKV5): -0.059 (inactive).
Next, ALKBH4 (UniProt Q9NXW9): -0.029 (inactive); ALG11 (UniProt Q2TAA5): -0.005 (inactive); ARFRP1 (UniProt Q13795): 0.024 (inactive).
Take ALDH9A1 (UniProt P49189): the log2 fold change was 0.066 (inactive).
Next, AKAP8 (UniProt O43823): -0.018 (inactive); ADD2 (UniProt P35612): -0.008 (inactive); ARL6IP6 (UniProt Q8N6S5): -0.091 (inactive).
As to ALDH2 isoform 2 (UniProt P05091), the log2 fold change is 0.118 (inactive).
With AZI2 (UniProt Q9H6S1), the log2 fold change was -0.142 (inactive).
Take ABCB6 (UniProt Q9NP58): the log2 fold change was 0.026 (inactive).
For the target ANXA5 (UniProt P08758), the log2 fold change is 0.016 (inactive).
Next, ATP13A3 (UniProt Q9H7F0): 0.042 (inactive); ANAPC2 (UniProt Q9UJX6): -0.001 (inactive).
Turning to ADK (UniProt P55263), the log2 fold change was 0.082 (inactive).
